For the assay, the system named is NCI-H1944. Description: normalised cell viability (NPI; 0 = phenylarsine oxide control, 1 = DMSO control) (fraction of DMSO control); NCI-H1944 is a non-small cell lung cancer line; higher = more viable cells (less compound toxicity). The conditions noted are these: 6 days.
The mark [1] stands for this setting: glucocorticoid arm: hydrocortisone 2.75 uM co-treatment, compound 1 µM.
Where [2] appears, read: glucocorticoid arm: hydrocortisone 2.75 uM co-treatment, compound 5 µM.
Setting [3] is: glucocorticoid arm: hydrocortisone 2.75 uM pre-treated 2 days and continued, compound 1 µM.
[4] abbreviates: glucocorticoid arm: hydrocortisone 2.75 uM pre-treated 2 days and continued, compound 5 µM.
Where [5] appears, read: glucocorticoid arm: vehicle, compound 1 µM.
The mark [6] stands for this setting: glucocorticoid arm: vehicle, compound 5 µM.

Structures can show the parent of a compound that is named as a salt. ± gives the standard deviation of the averaged measurements. In all, about 1,900 compounds were measured (“normalised cell viability (NPI; 0 = phenylarsine oxide control, 1 = DMSO control)”: median about 1, lowest 2% from about 0.039 on). This is one part of a sample in which the lowest values are shown more often than they occur.
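Note: CTB read-out in 384-well plates, triplicate wells, NPI normalised per plate against 1 µM phenylarsine oxide (0) and 0.1% DMSO (1) controls.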

For `NCCC1CCCC(CCN)N1` (stereo not given) [MDL 26,630 trihydrochloride], the normalised cell viability by setting is: under setting [1], 0.9937 ± 0.0075; under setting [2], 0.981 ± 0.021; under setting [3], 0.9927 ± 0.0075; under setting [4], 1.04 ± 0.11; under setting [5], 0.9923 ± 0.0042; under setting [6], 1 ± 0.011.
For the compound `NC1(C(=O)O)CCCCC1` [1-Amino-1-cyclohexanecarboxylic acid hydrochloride], the normalised cell viability under setting [1] came out at 0.998 ± 0.011; the normalised cell viability under setting [2] stood at 0.9907 ± 0.0081; the normalised cell viability under setting [3] turned out to be 0.9927 ± 0.0049; the normalised cell viability under setting [4] worked out at 0.991 ± 0.013; the normalised cell viability under setting [5] is 0.9913 ± 0.009; the normalised cell viability under setting [6] was determined as 0.999 ± 0.011.
As to `N#C/C(=C/c1ccc(O)c(O)c1)C(=O)N1CCc2ccccc21` [Tyrphostin AG 528], the normalised cell viability is 0.993 ± 0.0089 under setting [1]; 0.987 ± 0.032 under setting [2]; 1.02 ± 0.031 under setting [3]; 0.9767 ± 0.0095 under setting [4]; 1.003 ± 0.0058 under setting [5]; 1.02 ± 0.01 under setting [6].
As to `NCCCCCC(=O)O` [6-Aminohexanoic acid], the normalised cell viability came out at 0.9763 ± 0.0095 under setting [1]; 0.972 ± 0.022 under setting [2]; 1 ± 0.011 under setting [3]; 0.971 ± 0.041 under setting [4]; 0.99 ± 0.019 under setting [5]; 0.9787 ± 0.0067 under setting [6].
In the case of `NCC(=O)CCC(=O)O` [Aminolevulinic acid hydrochloride; Aminolevulinic acid], the normalised cell viability came to 1.04 ± 0.021 under setting [1]; 0.0671 ± 0.0064 under setting [2]; 1.023 ± 0.0058 under setting [3]; 0.486 ± 0.037 under setting [4]; 1.001 ± 0.0081 under setting [5]; 0.00332 ± 0.0013 under setting [6].
Consider `NCCCCC(=O)O` [5-Aminovaleric acid hydrochloride], for which the normalised cell viability under setting [1] was 0.9807 ± 0.0096; the normalised cell viability under setting [2] was 0.99533 ± 0.00058; the normalised cell viability under setting [3] turned out to be 0.9797 ± 0.0035; the normalised cell viability under setting [4] was determined as 0.9945 ± 0.00071; the normalised cell viability under setting [5] is 0.992 ± 0.0066; the normalised cell viability under setting [6] was 0.9927 ± 0.0032.
As to `[Cl-].[Li+]` [Lithium Chloride], the normalised cell viability was determined as 1.007 ± 0.0058 under setting [1]; 0.998 ± 0.013 under setting [2]; 1.01 ± 0.013 under setting [3]; 1.01 ± 0.018 under setting [4]; 1.01 under setting [5]; 1.002 ± 0.0072 under setting [6].
Take `C[C@]12CC[C@@H]3c4ccc(O)cc4CC[C@H]3[C@@H]1C[C@@H](O)[C@@H]2O` [Estriol]: the normalised cell viability by setting is: under setting [1], 1.02 ± 0.011; under setting [2], 1.01 ± 0.014; under setting [3], 1.01 ± 0.01; under setting [4], 1.02 ± 0.021; under setting [5], 1.007 ± 0.0058; under setting [6], 1.01 ± 0.011.
In the case of `C[C@]12CC[C@@H]3c4ccc(O)cc4CC[C@H]3[C@@H]1CC[C@@H]2O` [beta-Estradiol], the normalised cell viability by setting is: under setting [1], 0.9927 ± 0.005; under setting [2], 0.954 ± 0.022; under setting [3], 0.9937 ± 0.0055; under setting [4], 0.962 ± 0.028; under setting [5], 0.9753 ± 0.0031; under setting [6], 0.9807 ± 0.0032.
`CNC(=O)[C@H]1O[C@@H](n2cnc3c(NCc4ccc(N)cc4)ncnc32)[C@H](O)[C@@H]1O`: the normalised cell viability is, setting by setting: under setting [1], 1.01 ± 0.012; under setting [2], 0.9953 ± 0.0081; under setting [3], 0.997 ± 0.003; under setting [4], 1; under setting [5], 0.9873 ± 0.0091; under setting [6], 1.001 ± 0.0085.
Regarding `C[C@@H](Oc1ccc(Oc2cnc3ccc(Cl)cc3n2)cc1)C(=O)O`, the normalised cell viability by setting is: under setting [1], 1.004 ± 0.0098; under setting [2], 0.88 ± 0.023; under setting [3], 0.858 ± 0.29; under setting [4], 1.05 ± 0.015; under setting [5], 1.027 ± 0.0058; under setting [6], 0.522 ± 0.054.
Take `CNCC[C@@H](Oc1ccc(C(F)(F)F)cc1)c1ccccc1` [R-(-)-Fluoxetine hydrochloride]: the normalised cell viability under setting [1] was found to be 0.999 ± 0.011; the normalised cell viability under setting [2] is 0.92 ± 0.014; the normalised cell viability under setting [3] is 1.013 ± 0.0058; the normalised cell viability under setting [4] came to 1.02 ± 0.029; the normalised cell viability under setting [5] turned out to be 0.995 ± 0.0036; the normalised cell viability under setting [6] was found to be 0.9947 ± 0.005.
In the case of `N#Cc1ccc2[nH]c(O)c(-c3ccc(CN4CCOCC4)cn3)c2c1`, the normalised cell viability reads like this: under setting [1], 1.11 ± 0.021; under setting [2], 1.24 ± 0.021; under setting [3], 1.053 ± 0.0058; under setting [4], 1.11 ± 0.023; under setting [5], 1.02 ± 0.011; under setting [6], 1.05 ± 0.015.
As to `CN1CC2c3ccccc3Oc3ccc(Cl)cc3C2C1` (stereo not given) [Asenapine], the normalised cell viability is, setting by setting: under setting [1], 1.002 ± 0.0072; under setting [2], 1.02 ± 0.024; under setting [3], 1.01 ± 0.011; under setting [4], 1.01 ± 0.028; under setting [5], 0.995 ± 0.0087; under setting [6], 1 ± 0.0092.
On to `CN(C)CCC(c1ccc(Br)cc1)c1ccccn1` (racemic) [(±)-Brompheniramine maleate], for which the normalised cell viability runs as follows: under setting [1], 1.001 ± 0.0081; under setting [2], 1.03 ± 0.017; under setting [3], 1.013 ± 0.0058; under setting [4], 1.04 ± 0.014; under setting [5], 1.013 ± 0.0058; under setting [6], 1.02 ± 0.01.
On to `CC(C)C[C@H](NP(=O)(O)O[C@H]1O[C@H](C)[C@@H](O)[C@H](O)[C@@H]1O)C(=O)N[C@@H](Cc1c[nH]c2ccccc12)C(=O)O` [Phosphoramidon disodium], for which the normalised cell viability under setting [1] worked out at 0.9937 ± 0.0061; the normalised cell viability under setting [2] is 1.01 ± 0.02; the normalised cell viability under setting [3] was 1.01 ± 0.016; the normalised cell viability under setting [4] is 0.999 ± 0.011; the normalised cell viability under setting [5] amounted to 0.991 ± 0.0044; the normalised cell viability under setting [6] came to 0.9847 ± 0.0081.
On to `S=C(S)OC1CC2CC1C1CCCC21` [D-609 potassium], for which the normalised cell viability is 1.02 ± 0.01 under setting [1]; 1.03 ± 0.017 under setting [2]; 1.04 ± 0.02 under setting [3]; 1.04 ± 0.01 under setting [4]; 1.03 ± 0.011 under setting [5]; 1.03 under setting [6].
`Cn1c(=O)c2nc[nH]c2n(C)c1=O` [Theophylline]: the normalised cell viability runs as follows: under setting [1], 1.001 ± 0.0085; under setting [2], 1.01 ± 0.01; under setting [3], 1.02 ± 0.021; under setting [4], 0.9943 ± 0.0049; under setting [5], 0.99 ± 0.0087; under setting [6], 0.9907 ± 0.0038.
Take `O=C1OC(=O)[C@H]2[C@@H]1[C@@H]1CC[C@H]2O1` [Norcantharidin]: the normalised cell viability reads like this: under setting [1], 1.007 ± 0.0058; under setting [2], 1.03 ± 0.02; under setting [3], 1.02 ± 0.011; under setting [4], 0.924 ± 0.23; under setting [5], 0.9903 ± 0.0011; under setting [6], 1 ± 0.022.
For the compound `O=C(Cc1ccc(-c2ccc(OCCN3CCOCC3)cc2)cn1)NCc1ccccc1`, the normalised cell viability amounted to 0.235 ± 0.021 under setting [1]; 0.258 ± 0.015 under setting [2]; 0.464 ± 0.041 under setting [3]; 0.518 ± 0.077 under setting [4]; 0.0379 ± 0.0028 under setting [5]; 0.0359 ± 0.0039 under setting [6].
`O=C(OCCN1CCOCC1)C1(c2ccccc2)CCCCC1`: the normalised cell viability was found to be 1.01 ± 0.011 under setting [1]; 1.03 ± 0.088 under setting [2]; 1.02 ± 0.015 under setting [3]; 0.891 ± 0.21 under setting [4]; 1.017 ± 0.0058 under setting [5]; 1.03 ± 0.011 under setting [6].
As to `Cc1ccc(-n2nc(C(C)(C)C)cc2NC(=O)Nc2ccc(OCCN3CCOCC3)c3ccccc23)cc1` [BIRB 796 (Doramapimod)], the normalised cell viability by setting is: under setting [1], 0.806 ± 0.012; under setting [2], 0.826 ± 0.03; under setting [3], 0.775 ± 0.019; under setting [4], 0.816 ± 0.034; under setting [5], 0.995 ± 0.005; under setting [6], 1.017 ± 0.0058.
Consider `CCS(=O)(=O)Nc1ccc2[nH]c(O)c(C(=Nc3ccc(CN4CCCCC4)cc3)c3ccccc3)c2c1` [Hesperadin], for which the normalised cell viability under setting [1] is 0.435 ± 0.035; the normalised cell viability under setting [2] is 0.396 ± 0.068; the normalised cell viability under setting [3] amounted to 0.419 ± 0.087; the normalised cell viability under setting [4] was 0.51 ± 0.08; the normalised cell viability under setting [5] is 0.371 ± 0.08; the normalised cell viability under setting [6] worked out at 0.218 ± 0.035.
Take `CC(C)C[C@H](NC(=O)[C@H](CCc1ccccc1)NC(=O)CN1CCOCC1)C(=O)N[C@@H](Cc1ccccc1)C(=O)N[C@@H](CC(C)C)C(=O)[C@@]1(C)CO1` [Carfilzomib]: the normalised cell viability under setting [1] was 0.0119 ± 0.0019; the normalised cell viability under setting [2] was found to be 0.198 ± 0.017; the normalised cell viability under setting [3] turned out to be 0.652 ± 0.035; the normalised cell viability under setting [4] was found to be 0.986 ± 0.013; the normalised cell viability under setting [5] is 0.00203 ± 0.0017; the normalised cell viability under setting [6] turned out to be 0.0026 ± 0.00057.
As for `CCCCCCCCCC(=O)NC(CN1CCOCC1)[C@H](O)c1ccccc1` (mixture of isomers), the normalised cell viability is, setting by setting: under setting [1], 1.01; under setting [2], 0.9997 ± 0.0096; under setting [3], 1.02 ± 0.026; under setting [4], 1.01 ± 0.024; under setting [5], 1.01; under setting [6], 0.997 ± 0.014.

Values taken from the supplement of paper PMC8285479.
